# Where “and” joins values, the source holds several entries; their conditions need not be identical. Equal values may be shown once. Compounds without any hit were thinned out: in the full panel of roughly 83,000, 20% have a hit.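 Note: values are percent growth. 100 is the growth of untreated cells, values between 100 and 0 indicate rising inhibition; between -100 and 0 indicates cell death.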 Calls of active or inactive are those of the source. How the source made its calls: active means growth percent below 10; inactive means the rest.
# Tested on: MDA-MB-468 breast
# Test: NCI-60 one-dose screen, 48 h (100 = growth as untreated, 0 = no growth, -100 = all killed)
# Conditions: 10 µM unless noted
row,Compound,growth
1,CCn1c(Sc2nnc(NC(=O)CSC(=S)N3CCCCC3)s2)nc2c1c(=O)n(C)c(=O)n2C,98.7% (inactive)
2,Cc1cccc(/C=N/n2c(-c3ccc(Cl)cc3)nc3c(Br)cc(Br)cc3c2=O)c1,46.7% (inactive)
3,O=C(CSc1nnc(-c2cccs2)n1-c1ccccc1)Nc1ccccc1,49.1% (inactive)
4,Cc1[nH]c(=O)[nH]c(=O)c1Br,107% (inactive)
5,CCN(CC)CCCCNc1ccc(NCCCCN(CC)CC)c2c1C(=O)c1ccccc1C2=O,106% (inactive)
6,Nc1ccc(S(=O)(=O)c2ccc(N)cc2)cc1,97.5% (inactive) and 101% (inactive)
7,O=C(/C(=N/O)c1ccccc1)c1ccccc1,93.1% (inactive)
8,Cc1[c-]onc1C.Cc1[c-]onc1C.[Ag].[Ag].[NH-]S(=O)(=O)c1ccc(N=Nc2cc(N=Nc3ccc(S([NH-])(=O)=O)cc3)c3c(NC(=O)C(Cl)Cl)cccc3c2OC(=O)C(Cl)Cl)cc1,53.9% (inactive)
9,CCN1C(=O)/C(=C/N2N=C(c3ccc(Cl)cc3)CC2c2ccc(OC)cc2)SC1=S (stereo not given),93.3% (inactive)
10,CCOC(=O)c1cc(C(=O)c2ccc(OC)c(OC)c2)n2c1ccc1ccccc12,97% (inactive)
11,N#Cc1ccc(O)c(C2=NCC(c3ccccc3)O2)c1 (stereo not given),32.3% (inactive)
12,O=c1[nH]n(-c2ccccc2)c(=O)cc1Cl,101% (inactive)
13,CC(C)c1[nH]nc2c(NCc3ccc(-c4ccccn4)cc3)nc(SCCN)nc12,-60.3% (active)
14,COc1cc(/C=C/C(=O)N2CCN(C(=O)/C=C/c3ccccc3)CC2)cc(OC)c1OC,107% (inactive)
15,OCc1n(Cc2ccc3ccccc3c2)cc[n+]1Cc1ccc2ccccc2c1,-29% (active)
16,COc1ccc2c(c1)c(-c1nc(N)nnc1-c1c[nH]c3ccccc13)cn2C,-9.57% (active)
17,CCOC(=O)CC1CSC(N/N=C(/C)c2cccc(C(F)(F)F)c2)=N1 (stereo not given),104% (inactive)
18,FC(F)(F)c1ccc(-c2cnc(Cl)nc2NC2CCCCCC2)cc1,-4.8% (active)
19,C#CCNCCCN1C(=O)c2ccc3c4c(ccc(c24)C1=O)C(=O)N(CCCNCC#C)C3=O,-85.6% (active)
20,COC(=O)[C@]12CCC(C)(C)C[C@H]1[C@H]1C(=O)C[C@@H]3[C@@]4(C)c5c([nH]c6ccccc6c5=O)C(C)(C)[C@@H]4CC[C@@]3(C)[C@]1(C)CC2,34.5% (inactive)

row,Compound,growth
1,Cc1c(C)c2c(c(C)c1OC(=O)CCC(=O)[O-])CCC(C)(CCCCCCCCCCC[P+](c1ccccc1)(c1ccccc1)c1ccccc1)O2 (stereo not given),-70.4% (active)
2,O=C(O)CSCC(=O)Nc1cc(C(F)(F)F)ccc1Cl,105% (inactive)
3,COc1ccc(/C=C2\Oc3cc(OCCCCN4CCCC4)ccc3C2=O)cc1,74.5% (inactive)
4,CCCCCCCCCNCCCCCCCCC,22.5% (inactive)
5,Fc1cccc(F)c1C#Cc1ccc2cccnc2c1,36.5% (inactive)
6,CCCCCCCCCCCC1N=C(N)N=C(N)N1c1cccc(Br)c1 (stereo not given),-92.7% (active)
7,Nc1nc(-c2cccc([N+](=O)[O-])c2)c(N=Nc2ccccc2[N+](=O)[O-])s1,74.8% (inactive)
8,CCOC(=O)N1C/C(=C/c2ccc(F)cc2)C(=O)/C(=C/c2ccc(F)cc2)C1,-55.6% (active)
9,CS(=O)(=O)Nc1ccc(-c2nn(-c3ccc(S(C)(=O)=O)cc3)cc2/C=C/C(=O)c2ccc(NC(=O)CO[N+](=O)[O-])cc2)cc1,95% (inactive)
10,COc1ccc(Cn2cc(COc3ccc4c5ccnc(C)c5n(CCCc5ccccc5)c4c3)nn2)cc1,62.5% (inactive)
11,C=C(C)[C@@H]1C[C@@H]2Cc3ccc(Cl)c(C)c3N1O2,96.3% (inactive)
12,Cc1ccc2c(n1)C(=O)c1[nH]c3ccccc3c1C2=O,-15.8% (active)
13,Cc1ccc(N2CCN(C(=S)c3cccs3)CC2)cc1,88.7% (inactive)
14,N#CC1=C(N2CCOCC2)NC2c3ccccc3Sc3ccccc3N2C1=N (stereo not given),99.9% (inactive)
15,CC(=O)c1cc2c(N)c(C(=O)Nc3cccc4ccncc34)sc2nc1C,71.6% (inactive)
16,C#CCOc1ccc2ncnc(Nc3cccc(NC(=O)CCl)c3)c2c1,68.5% (inactive)
17,CCN(CC)Cc1cccc(C(=O)OC)c1,97.2% (inactive)
18,O=C1/C(=C/c2ccc(Br)cc2)C=C(c2ccccc2)N1CCc1ccccc1,45% (inactive)
19,C[n+]1ccc(Nc2ccc(NC(=O)c3ccc(Nc4cc[n+](C)c5ccc(N)cc45)cc3)cc2)cc1,94.8% (inactive)
20,N=C(N)c1ccc(-c2ccc(-c3ccccc3)s2)s1,-94.5% (active)
